Where “and” joins values, the source holds several entries; their conditions need not be identical. Identical values can stand only once. Some compounds were tested as several samples or in several runs, with calls that do not always agree. Calls of active or inactive are those of the source.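 Rule for the calls, unless noted: active = inhibition at or above 50% relative to wild type and mutant plate controls; inactive = inhibition below 50%.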

Assay [1] is described as follows: inhibitors of TNFa-induced NFkB p65 translocation, primary screen, imaging, HUVEC, MLSMR starter and 10KST1 sets (AID 438;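 active = inhibition above 20% together with a positive visual image hit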;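 note: compound added about 3h40 before a 20 min TNFalpha stimulation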;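 for inhibition: signal is the nuclear over cytoplasmic p65 intensity ratio per well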). The note with it: HUVEC TNFa-induced p65 nuclear translocation; cell count: measured here: nuclei count (cytotoxicity indicator), at 2.08 µM; inhibition: at 2 µM, stronger effect = higher value, 0% TNFa-plus-vehicle, 100% no-TNFa wells.
Assay [2] is described as follows: inhibitors of E-selectin induction by TNFa, primary screen, imaging, HUVEC, immunofluorescence, MLSMR starter and 10KST1 sets (AID 487;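 active = visually confirmed hit in the image check and inhibition above 20%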;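 for inhibition: signal is fraction of cell area covered by stained E-selectin grains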;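 for nuclei count: 100% = median nuclei count of all wells on the same plate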). To be noted: HUVEC TNFalpha-induced E-selectin immunofluorescence imaging, at 2 µM; inhibition: stronger effect = higher value; nuclei count: measured here: cell number, toxicity.
Assay [3] can be described thus: DUSP6 inhibitors restoring Erk phosphorylation by chemical complementation, primary imaging in DUSP6-transfected HeLa (AID 609;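 active = compounds giving at least 50% inhibition in the cell-based MKP-3 phosphatase rescue imaging test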;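 for inhibition: phospho-Erk level distribution per well compared with pooled transfected vehicle control wells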). To be noted: HeLa MKP-3 transfected, phospho-Erk imaging KS statistic, at 10 µM, cells stimulated with TPA for 15 min.
Assay [4] has as its target Dual specificity protein phosphatase 6 (Homo sapiens) (UniProt Q16828). Described as above. The note with it: HeLa MKP-3 transfected, phospho-Erk imaging KS statistic; at 10 µM; stronger effect = higher value; cells stimulated with TPA for 15 min.
The target in assay [5] is Voltage-gated potassium channel subunit beta-2 (Rattus norvegicus) (UniProt P62483). Briefly: KvBeta enzyme negative modulators, primary screen, biochemical, NADPH fluorescence (AID 622;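 active = fluorescence slope higher than the sample average by over 3 SD, cut at about -0.22 in these data, passing the limit was not always enough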;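 note: slope of raw intensity against log time taken from 70 to 1610 s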). The note with it: recombinant KvBeta, 4-cyanobenzaldehyde reduction, at 10 µM, stronger effect = higher value.
Voltage-gated potassium channel subunit beta-2 (Rattus norvegicus), sequence (P62483 whole entry, looked up): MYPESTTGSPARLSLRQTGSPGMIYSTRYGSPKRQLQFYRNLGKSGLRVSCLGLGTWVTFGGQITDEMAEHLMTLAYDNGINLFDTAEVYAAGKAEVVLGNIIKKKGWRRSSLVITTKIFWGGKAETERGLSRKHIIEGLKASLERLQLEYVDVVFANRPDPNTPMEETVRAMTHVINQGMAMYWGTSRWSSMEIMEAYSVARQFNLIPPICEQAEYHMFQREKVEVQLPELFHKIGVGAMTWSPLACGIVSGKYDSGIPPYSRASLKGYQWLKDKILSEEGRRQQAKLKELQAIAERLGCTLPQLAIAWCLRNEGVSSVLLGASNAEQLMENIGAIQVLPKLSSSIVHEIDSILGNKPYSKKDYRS
For assay [6] the target is unchanged. The assay is described as follows: KvBeta positive modulators, primary screen, biochemical, NADPH fluorescence (AID 623;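 active = NADPH fluorescence slope more negative than the mean of all samples by about 3 SD, 99.7% confidence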;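 note: fluorescence intensity change per second fitted from 20 to 320 s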). To be noted: Recombinant KvBeta, NADPH fluorescence decrease slope, 10 min; at 10 µM; stronger effect = lower value.
Assay [7] has as its target Alpha-2C adrenergic receptor (Homo sapiens) (UniProt P18825). The assay is described as follows: modulators of alpha2C/GIRK thallium flux, primary screen, cell-based, HEK293 alpha2C/GIRK1/2 (AID 624;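 active = fluorescence slope after compound addition differing from the mean of all screened samples at 99.7% confidence, in either direction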;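 note: slope of fluorescence ratio to pre-addition baseline per second over 15 to 24 s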). To be noted: thallium flux BTC fluorescence, at 10 µM, actives lie on both sides.
The nature of assay [8]: inhibitors of larval lipid processing in zebrafish, primary screen, whole organism, PED6 fluorescence, gall bladder and intestine (AID 686;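 active = a full or partial loss of lipid-probe fluorescence in the fish gall bladder, intestine or both, judged by eye; inactive = no fluorescence loss, or compound toxic to the fish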;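 note: larvae 5 to 7 days old with five fish per well; signal comes from phospholipase A2 cleavage of quenched PED6 carried via bile; overnight exposure to compound and PED6 before scoring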). To be noted: Zebrafish larvae PED6 lipid processing, fluorescence scoring; screened at 20 µM (by protocol).
Assay [9] in a line: inhibitors of Chlamydomonas gravitaxis, primary screen, whole organism, Chlamydomonas reinhardtii, WT vs cilia-less mutant, absorbance, 96-well (AID 463189).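 Note: 0% = wild type cc124 cells in DMSO and 100% = ciliumless bld1 mutant cells.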 To be noted: OD600 absorbance, 2 days, at 10 µM, stronger effect = higher value.
Assay [10] is described as follows: inhibitors of Sendai virus-induced IRF3 signaling, primary screen, TLR/RLR signaling modifier project, cell-based, Sendai virus stimulus, luciferase, 10K MLSCN set (AID 602276;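 active = inhibition at or above 50% at 10 µM; inactive = inhibition below 50%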;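 note: firefly luciferase from ISG56 promoter only with Renilla not read in this screen; 0% = Sendai virus plus DMSO and 100% = medium plus DMSO without virus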). The note with it: HEK293 RL24 IRF3 luciferase reporter, at 10 µM, stronger effect = higher value.
Assay [11] in a line: inhibitors of poly I:C-induced TLR3 signaling, primary screen, cell-based, poly I:C stimulus, luciferase, 10K MLSCN set (AID 602277;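 active = inhibition of the reporter signal at or above 50%; inactive = inhibition below 50%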). To be noted: HEK293-TLR3 RL24 IRF3 luciferase reporter, at 10 µM, stronger effect = higher value. Background: In a reporter assay the amount or activity of a reporter protein is the signal.
Assay [12] in a line: inhibitors of mutant huntingtin aggregation, primary screen, imaging, exon1htt(103Q)mCFP cells, high-content imaging (AID 483;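 active = visual image review flags a hit and inhibition of aggregation exceeds 20%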;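 note: compound exposure lasted 3 days before fixation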;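 for nuclei count: percent of the per-plate median nuclei count of sample wells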). The note with it: exon1htt(103Q)mCFP cell line, aggregate imaging, at 2 µM; inhibition of aggregation: stronger effect = higher value; nuclei count: measured here: cell count, toxicity.
The mark [13] stands for this setting: measured here: cell density z-score.
Where [14] appears, read: measured here: nuclear c-Myc green intensity z-score.
[15] abbreviates: measured here: nuclear pErk red intensity z-score, stronger effect = higher value.

Dual specificity protein phosphatase 6 (Homo sapiens), sequence (Q16828 whole entry, looked up): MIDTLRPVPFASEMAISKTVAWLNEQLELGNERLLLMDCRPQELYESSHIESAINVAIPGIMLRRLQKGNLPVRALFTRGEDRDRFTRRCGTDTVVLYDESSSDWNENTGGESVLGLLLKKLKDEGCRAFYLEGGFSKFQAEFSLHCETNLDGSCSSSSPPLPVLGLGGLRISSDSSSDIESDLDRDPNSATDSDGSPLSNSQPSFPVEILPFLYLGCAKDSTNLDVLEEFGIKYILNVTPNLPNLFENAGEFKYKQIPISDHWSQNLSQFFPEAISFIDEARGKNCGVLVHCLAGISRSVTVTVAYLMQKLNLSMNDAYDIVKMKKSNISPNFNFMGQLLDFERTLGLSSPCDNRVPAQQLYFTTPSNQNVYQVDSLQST
Alpha-2C adrenergic receptor (Homo sapiens), sequence (P18825 whole entry, looked up): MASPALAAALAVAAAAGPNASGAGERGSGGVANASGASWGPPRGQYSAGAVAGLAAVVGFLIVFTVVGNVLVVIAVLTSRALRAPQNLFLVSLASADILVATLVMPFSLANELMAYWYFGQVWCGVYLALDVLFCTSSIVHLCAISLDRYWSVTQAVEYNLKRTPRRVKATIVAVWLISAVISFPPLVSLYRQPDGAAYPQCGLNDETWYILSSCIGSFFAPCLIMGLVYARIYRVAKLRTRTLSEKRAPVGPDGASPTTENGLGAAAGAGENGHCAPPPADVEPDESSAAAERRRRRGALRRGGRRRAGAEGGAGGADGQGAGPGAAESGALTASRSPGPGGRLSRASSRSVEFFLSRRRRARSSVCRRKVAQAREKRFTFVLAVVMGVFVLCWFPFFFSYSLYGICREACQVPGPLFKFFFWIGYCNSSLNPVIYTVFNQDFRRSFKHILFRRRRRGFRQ

As for `O=C1C(CCS(=O)c2ccccc2)C(=O)N(c2ccccc2)N1c1ccccc1` (stereo not given), in assay [1], the cell count worked out at 647. The inhibition in assay [1] was 4.4% (inactive); in [2], -95.5% (inactive); in [4], 12.4% (inactive); in [9] it was -7.13% (inactive); in assay [10] it was 7.23% (inactive); in assay [11], 25.7% (inactive). Moreover, the nuclei count in [2] worked out at 124%. The z-score is 0.561 in assay [3] (setting [13]), 0.78 in [3] (setting [14]) and -1.11 in assay [3] (setting [15]). Besides, the fluorescence slope in assay [5] was -0.436 (inactive). The NADPH fluorescence slope in assay [6] was -4.2e-05 (inactive). Further, the slope in assay [7] is 0.00501 (inactive). Moreover, in [8], the compound was classed as inactive.

On to `CN1CCN(C2=Nc3ccccc3Oc3ccc(Cl)cc32)CC1`, for which the cell count in assay [1] amounted to 536. For the same compound, the inhibition in assay [1] is -3.1% (inactive); in [2] it was -3.4% (inactive); in assay [4] it was 14.6% (inactive); in [9], 27.3% (inactive) and 39.2% (inactive); in [10] it was 13.8% (inactive); in assay [11], 41.9% (inactive). Further, in assay [12], the inhibition of aggregation is -4.5% (inactive). Besides, the nuclei count came to 91.8% in assay [12] and 105% in assay [2]. Also, the z-score in assay [3] (setting [13]) is -0.87; in [3] (setting [14]) it was 0.672; in [3] (setting [15]), -0.787. Besides, the fluorescence slope in [5] is -0.437 (inactive). Also, the NADPH fluorescence slope in assay [6] is -4.1e-05 (inactive). Also, the outcome in assay [8] was “inactive; toxic”.

For `Cc1ccc(N(CC2=NCCN2)c2cccc(O)c2)cc1`, the cell count in assay [1] was 561 and 534. Moreover, the inhibition in [1] is -6.5% (inactive) and 2.1% (inactive); in assay [2] it was -44.6% (inactive) and -23.4% (inactive); in assay [4], 5.79% (inactive); in [9], 4.48% (inactive) and 1.6% (inactive) and -7.32% (inactive); in [10], 0.917% (inactive) and -3.85% (inactive); in [11] it was 21.2% (inactive) and 12.9% (inactive). Moreover, the inhibition of aggregation in [12] was -6.5% (inactive) and -10.5% (inactive). The nuclei count in assay [12] was 106% and 78.7%; in [2], 136% and 125%. Also, the z-score in assay [3] (setting [13]) was -1.49 and -0.829; in [3] (setting [14]), 1.38 and 2.5; in assay [3] (setting [15]), -0.739 and 1.17. Moreover, the fluorescence slope in [5] is -0.452 (inactive) and -0.478 (inactive). Besides, the NADPH fluorescence slope in [6] is -5.4e-05 (inactive) and -3.9e-05 (inactive). The compound was called inactive in assay [8].

`CC(C)Oc1ccc2c(=O)c(-c3ccccc3)coc2c1`: in assay [1], the cell count is 646. The inhibition was 2.7% (inactive) in assay [1]; -33.4% (inactive) in [2]; 10.2% (inactive) in [4]; -9.11% (inactive) in assay [9]; -37.9% (inactive) in assay [10]; -186% (inactive) in assay [11]. The same compound returned a nuclei count in [2] of 124%. For the same compound, the z-score in assay [3] (setting [13]) was -1.12; in assay [3] (setting [14]) it was -0.535; in [3] (setting [15]), 0.614. The fluorescence slope in assay [5] was -0.425 (inactive). In assay [6], the NADPH fluorescence slope was -6.4e-05 (inactive). Further, the slope in assay [7] was 0.00497 (inactive). The result in [8] was inactive.

As to `Nc1ccc(S(=O)(=O)Nc2ncccn2)cc1`, in assay [1], the cell count is 603. Moreover, the inhibition is -1.5% (inactive) in assay [1]; -68.8% (inactive) in assay [2]; 5.79% (inactive) in assay [4]; -12.2% (inactive) in [9]; 15.1% (inactive) in [10]. Besides, the inhibition of aggregation in assay [12] was -4.1% (inactive). The nuclei count in assay [12] stood at 87.5%; in [2], 130%. Also, the z-score was 1.12 in assay [3] (setting [13]), -1.89 in assay [3] (setting [14]) and 1.02 in [3] (setting [15]). In addition, the fluorescence slope in assay [5] was -0.5 (inactive). Moreover, the NADPH fluorescence slope in assay [6] is -6.3e-05 (inactive). Besides, in assay [7], the slope was 0.00507 (inactive). The outcome in assay [8] was inactive.

On to `CCCn1c(=O)[nH]c(=O)c2[nH]cnc21`, for which the cell count in assay [1] came out at 615. Further, the inhibition in assay [1] was -1.8% (inactive); in assay [2], -98.8% (inactive); in assay [4], 19% (inactive); in assay [9], 4.71% (inactive) and 14.1% (inactive); in assay [10], 18.8% (inactive); in assay [11], 33.6% (inactive). The same compound gave a nuclei count in [2] of 137%. Moreover, the z-score was 2.73 in assay [3] (setting [13]), -1.33 in [3] (setting [14]) and 0.0338 in assay [3] (setting [15]). The fluorescence slope in assay [5] was -0.494 (inactive). Moreover, the NADPH fluorescence slope in assay [6] is -7.3e-05 (inactive). In addition, in assay [7], the slope is 0.00482 (inactive). Further, in assay [8], the compound was classed as inactive.

On to `O=C(O)CCNC(=O)c1ccccc1`, for which the cell count in assay [1] was found to be 571. Also, the inhibition in assay [1] is -4.9% (inactive); in [2], -50.2% (inactive); in [4] it was 17.3% (inactive); in [9] it was 27.8% (inactive); in assay [10] it was -13.3% (inactive); in assay [11], -8.8% (inactive). Further, the nuclei count in assay [2] stood at 97.2%. For the same compound, the z-score is -0.0639 in [3] (setting [13]), -0.161 in assay [3] (setting [14]) and -1.08 in assay [3] (setting [15]). In [5], the fluorescence slope was -0.479 (inactive). For the same compound, the NADPH fluorescence slope in assay [6] was 2.2e-06 (inactive). The slope in assay [7] was 0.00491 (inactive). In assay [8], the compound was classed as inactive.

On to `CC1(C)SC2[C@H](NC(=O)C(NC(=O)N3CCNC3=O)c3ccccc3)C(=O)N2C1C(=O)O` (stereo not given in full), for which the cell count in [1] was determined as 705. The inhibition was -9.5% (inactive) in assay [1]; -58.5% (inactive) in assay [2]; 15.3% (inactive) in assay [4]; 6.16% (inactive) in assay [9]; 3.1% (inactive) in assay [10]; 37.2% (inactive) in assay [11]. Further, the nuclei count in [2] is 117%. The z-score in assay [3] (setting [13]) is 0.0464; in [3] (setting [14]), -0.196; in assay [3] (setting [15]), -0.885. Further, in assay [5], the fluorescence slope is -0.461 (inactive). The NADPH fluorescence slope in [6] is -5.2e-05 (inactive). Moreover, the slope in assay [7] was 0.00535 (inactive). Further, in [8], the compound was classed as inactive.

With `CC(C)(C)c1ccc(C(O)CCCN2CCC(C(O)(c3ccccc3)c3ccccc3)CC2)cc1` (stereo not given), in assay [1], the cell count stood at 520. The inhibition was 6.8% (inactive) in assay [1]; -51.1% (inactive) in assay [2]; 21.2% (inactive) in assay [4]; 24.3% (inactive) and 153% (active) in assay [9]; 25.2% (inactive) in assay [10]; 30% (inactive) in assay [11]. The compound also had a nuclei count in [2] of 108%. Moreover, the z-score in assay [3] (setting [13]) was 0.975; in [3] (setting [14]), 0.958; in assay [3] (setting [15]), -1.3. Further, the slope in assay [7] is 0.00381 (inactive). The compound was called inactive in assay [8].

Take `COc1ccc(C(=O)Cn2c(Br)nc3c2c(=O)n(C)c(=O)n3C)cc1OC`: in assay [1], the cell count came out at 296. The inhibition in assay [1] is -12.5% (inactive); in assay [2] it was 28.7% (inactive); in assay [4] it was -1.75% (inactive); in assay [9], -16.3% (inactive). The compound also returned a nuclei count in assay [2] of 116%. The z-score is -1.61 in assay [3] (setting [13]), 0.384 in [3] (setting [14]) and -0.0762 in assay [3] (setting [15]). For the same compound, in [5], the fluorescence slope is -0.471 (inactive). Besides, the NADPH fluorescence slope in assay [6] was -1.3e-05 (inactive). In assay [7], the slope is 0.00557 (inactive).

`COC(=O)C1=C(C)N=C2SC(C)C(=O)N2C1c1cccs1` (stereo not given): in [1], the cell count was 366. For the same compound, the inhibition is 3.7% (inactive) in assay [1], -39.6% (inactive) in assay [2], 22.8% (inactive) in assay [4] and 14.7% (inactive) in assay [9]. Also, the nuclei count in assay [2] came out at 142%. Also, the z-score in assay [3] (setting [13]) was 1.89; in assay [3] (setting [14]), -0.39; in assay [3] (setting [15]), -0.931. The fluorescence slope in [5] is -0.426 (inactive). The NADPH fluorescence slope in [6] is -0.000101 (inactive). In addition, the slope in [7] was 0.00597 (inactive).

As a reminder, the inhibition is the drop in the measured response relative to a control, in per cent.

Values taken from PubChem BioAssay.
